The text below walks through data of PubChem BioAssay (NCI).

What all share (assay): NCI-60 one-dose screen, 48 h (100 = growth as untreated, 0 = no growth, -100 = all killed)
What all share (settings): 10 µM

The test system of experiment [1] is HT29 colon.
In experiment [2] the test system is SNB-19 CNS.
In experiment [3] the test system is U251 CNS.
Experiment [4] deals with PC-3 prostate.
Experiment [5] deals with SK-MEL-5 melanoma.
Experiment [6] relates to UACC-62 melanoma.
The subject of experiment [7] is LOX IMVI melanoma.
For experiment [8], the system named is SK-MEL-28 melanoma.
For experiment [9], the system named is SK-MEL-2 melanoma.
The subject of experiment [10] is SN12C renal.
Experiment [11] relates to UO-31 renal.
Experiment [12] deals with TK-10 renal.
Experiment [13] concerns ACHN renal.
Experiment [14] concerns CAKI-1 renal.
Experiment [15] relates to A498 renal.
Experiment [16] relates to CCRF-CEM leukemia.
For experiment [17], the system named is MOLT-4 leukemia.
Experiment [18] concerns SR leukemia.
In experiment [19] the test system is EKVX NSCLC.

SMILES strings stand for the structures. The panel holds about 83,000 compounds, 20% with a hit somewhere; the sample as a whole holds those more often.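 In brief: 96-well plates, 48 h treatment, single concentration, percent growth endpoint.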 A number with no mark means an inactive call. Activity calls are given as the source filed them. Rule for the calls: active = growth percent below 10; inactive = the rest.

On to `COc1cc(-c2nc(Nc3nc4ccccc4s3)[nH]c(=O)c2C#N)cc(OC)c1O`, for which the growth was 110% in experiment [1]; 96.1% in experiment [2]; 105% in experiment [3]; 101% in experiment [4]; 106% in experiment [5]; 102% in [6]. The growth in experiment [7] was 106%; in experiment [8], 110%; in experiment [9], 105%; in experiment [10], 102%; in [11], 88.1%; in experiment [12], 112%. Besides, the growth in [13] is 102%; in [14], 113%; in experiment [15], 103%; in experiment [16], 103%; in experiment [17], 94.7%; in [18] it was 108%.
Regarding `CCN(CC)CCCC(C)Nc1ccc2ccc(Cl)cc2n1` (centres undefined), the growth in experiment [1] was 86.1%; in experiment [2] it was 104%; in [3], 92.7%; in experiment [4], 90.5%; in experiment [6], 103%; in experiment [7], 95%. Further, the growth in experiment [8] is 106%; in experiment [9], 117%; in experiment [19] it was 103%; in experiment [10], 88.8%; in experiment [11], 85.8%; in [12], 100%. Besides, the growth in experiment [13] is 98.5%; in [14] it was 104%; in experiment [15], 92.3%; in [16] it was 102%; in [17], 96.5%; in experiment [18] it was 96.4%.
For the molecule `COc1cccc(Cn2c(-c3nonc3N)nc3ccccc32)c1`, the growth was -5.42% (active) in [1]; 53.3% in [2]; 18.4% in experiment [3]; 11% in experiment [4]; 16.8% in experiment [5]; 33.9% in experiment [6]. For the same molecule, the growth in experiment [7] was 40.9%; in [8], 43.7%; in [9] it was -12.2% (active); in experiment [10], 43.8%; in experiment [11], 33.2%; in experiment [12], 31.7%. Moreover, the growth in [13] was 46.6%; in experiment [14] it was 20.5%; in [15], -19.3% (active); in experiment [16], 9.82% (active); in experiment [17] it was 25.6%; in experiment [18], -5.32% (active).
Regarding `O=[N+]([O-])c1ccc(Oc2cc(Cl)c(Cl)cc2Cl)c(C(F)(F)F)c1`, the growth in experiment [1] was 105%; in experiment [2], 111%; in [3] it was 97.9%; in [4], 92.1%; in experiment [5], 96%; in experiment [6], 97%. For the same molecule, the growth was 99.2% in experiment [7]; 101% in experiment [8]; 94.3% in experiment [9]; 103% in [10]; 80.2% in experiment [11]; 115% in [12]. Besides, the growth is 96.8% in [13]; 92.3% in experiment [14]; 90.5% in [15]; 93.5% in experiment [16]; 87.5% in experiment [17]; 100% in experiment [18].
As for `CCOC(=O)C1(CC(C)C)CCOC1=O` (centres undefined), the growth was 104% in experiment [1]; 102% in experiment [2]; 95.2% in experiment [3]; 93.3% in experiment [4]; 104% in experiment [5]; 96.7% in experiment [6]. The growth is 96.8% in experiment [7]; 103% in experiment [8]; 113% in experiment [9]; 94.7% in experiment [10]; 90.1% in [11]; 106% in [12]. Also, the growth was 98.2% in experiment [13]; 92.4% in [14]; 107% in experiment [15]; 92.2% in experiment [16]; 100% in experiment [17]; 104% in experiment [18].
On to `COc1ccc(/C=C/C(C)=N/OCC(=O)O)cc1`, for which the growth in experiment [1] was 105%; in experiment [2] it was 103%; in experiment [3], 95.2%; in [4] it was 94.4%; in [5], 101%; in experiment [6], 113%. Also, the growth was 96.9% in experiment [7]; 114% in experiment [8]; 105% in experiment [10]; 95.9% in experiment [11]; 87.5% in experiment [12]; 72.8% in experiment [15]. Further, the growth was 95.7% in [16], 86.8% in experiment [17] and 93.4% in experiment [18].
On to `CCN(CC)CCSCCN(CC)CC`, for which the growth in experiment [1] was 104%; in experiment [2] it was 106%; in experiment [3], 91.7%; in experiment [4], 96.5%; in experiment [5] it was 99.6%; in [6] it was 102%. The growth in experiment [7] was 99%; in [8], 103%; in experiment [10], 101%; in experiment [11], 97.1%; in experiment [12], 103%; in experiment [13], 99%. In addition, the growth in [14] is 98%; in experiment [15], 89.4%; in [16] it was 91.9%; in experiment [17], 105%; in [18] it was 98.5%.
In the case of `Cc1ccc(Nc2nnc(-c3cc(-c4ccncc4)n(-c4ccccc4)n3)s2)cc1`, the growth was 36.9% in [1]; 89.7% in experiment [2]; 65.6% in experiment [3]; 56.1% in [4]; 67.7% in [5]; 83.9% in [6]. Further, the growth in experiment [7] is 58.5%; in experiment [8], 106%; in experiment [9] it was 92.4%; in experiment [19], 97.7%; in [10], 88.5%; in experiment [11], 40.3%. In addition, the growth in experiment [12] is 102%; in [13], 83%; in [14], 85.9%; in experiment [16] it was 35.7%; in experiment [17], 59.5%; in experiment [18] it was 63.6%.
With `O=C(Nc1cccc(Br)c1)c1cc(=O)[nH]c2ccccc12`, the growth in [1] was 107%; in experiment [2] it was 97.9%; in experiment [3] it was 91.5%; in experiment [4], 79.2%; in experiment [5], 95.5%; in experiment [6], 80.9%. Also, the growth in [7] is 89.3%; in experiment [8] it was 107%; in experiment [9], 56.6%; in [19], 87.1%; in experiment [10] it was 99.7%; in experiment [11], 97.9%. The growth in [12] is 109%; in [13] it was 98.5%; in experiment [14] it was 76.6%; in [15] it was 111%; in experiment [16] it was 84.9%; in experiment [17] it was 96.1%. In [18], the growth is 81%.
